Measured values reported in article PMC7819943, “Rice protein-binding microarrays: a tool to detect cis-acting elements near promoter regions in rice”.
Over roughly 68,000 sequences, “fluorescence intensity (a.u.)” has its median near 9,100; the highest 2% begin near 16,000. Only a selection was taken, and the highest values are over-represented in it overall.

Molecular target: OsWRKY34 (Oryza sativa, UniProt Q0JBA9 1-250)
Experiment: protein-binding microarray (RPBM); PBS, 2% BSA, 51.3 ng/ul salmon testes DNA, 50 uM zinc acetate, 200 nM TF, 25 C, 1 h; high values mean tight binding
Settings: protein: recombinant; tags: N-terminal polyhistidine and DsRed monomer fusion (pET32a); label: CyDye5-dUTP incorporated in the synthesized complementary strand; 3' TTTTT single-stranded linker to array surface; dsDNA, one strand shown
Method in brief: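 Ni–NTA purification followed expression in E. coli BL21-CodonPlus of transcription factors fused N-terminally to a polyhistidine tag and DsRed. At 200 nM in PBS with 2% BSA, salmon testes DNA and 50 µM zinc acetate, the protein was incubated for 1 h at 25 °C with a custom Agilent array that had been primer-extended with Cy5-dUTP and blocked with 2% BSA. After washing, the array was read on an Axon 4000B scanner. The binding signal is per-feature fluorescence intensity in arbitrary units.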

OsWRKY34, sequence (Q0JBA9 entry or part of it): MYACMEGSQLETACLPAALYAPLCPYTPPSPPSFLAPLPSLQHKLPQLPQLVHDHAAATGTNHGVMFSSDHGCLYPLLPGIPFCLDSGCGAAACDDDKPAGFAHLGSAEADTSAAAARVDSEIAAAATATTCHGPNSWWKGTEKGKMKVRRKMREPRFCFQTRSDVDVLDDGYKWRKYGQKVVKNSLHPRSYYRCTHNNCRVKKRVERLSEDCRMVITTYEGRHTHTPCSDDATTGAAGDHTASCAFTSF

Row | Sequence | binding signal
1 | GGAGCTAGTCCAACCTACCGCAGTCACACCACCCCGCTATCGGAGTCACCTAGTGCAG | 9270 fluorescence intensity (a.u.)
2 | GTGGGTGTTTGCGAGCTTTTGTTCGTATGCTTTTTTACTTCGGAGTCACCTAGTGCAG | 9960 fluorescence intensity (a.u.)
3 | TCCACCTTTTCATCAATATAGTCATGCATTAATACAGTCACGGAGTCACCTAGTGCAG | 8670 fluorescence intensity (a.u.)
4 | CACGACCTTAAGCCTCATAATTTGGACAATCACAGCAACTCGGAGTCACCTAGTGCAG | 9170 fluorescence intensity (a.u.)
5 | GAGCCCGTACTCATTTCTCGCCAAGTGCACCACTTCACTCCGGAGTCACCTAGTGCAG | 10700 fluorescence intensity (a.u.)
6 | GCGGGCTGTTTTTTTCTTGCGGTTTGGTTTGGGATTTCTGCGGAGTCACCTAGTGCAG | 17400 fluorescence intensity (a.u.)
7 | ACTTTGTTTACACGGTGGTTCTCTCCTTTTCTTCTTCTCACGGAGTCACCTAGTGCAG | 8480 fluorescence intensity (a.u.)
8 | TATTACTTCCTTCGTTTCAAAATGTTTGATACCGTTGACTCGGAGTCACCTAGTGCAG | 12000 fluorescence intensity (a.u.)
9 | CGACGGGCGGGTGTGGGGATTCGCGGCCTTGAGGGTTCGTCGGAGTCACCTAGTGCAG | 9660 fluorescence intensity (a.u.)
10 | ATCTCCCGCGGTTTCGATTTGGGTTTATTTGGGCGGTGGGCGGAGTCACCTAGTGCAG | 18800 fluorescence intensity (a.u.)
11 | AGCTTCAACCTCTTGTAACTTTCCTTTGAGTATATCTCTCCGGAGTCACCTAGTGCAG | 10200 fluorescence intensity (a.u.)
12 | TCATGGGCGGGTTGAGCAATGTTTCTTGTGATTAGTCTCACGGAGTCACCTAGTGCAG | 16300 fluorescence intensity (a.u.)
13 | GAGACTAATTCCGACCTTGACCAAACCAAACCCTACCAAACGGAGTCACCTAGTGCAG | 9200 fluorescence intensity (a.u.)
14 | CCACACTTGCCCGCTACCCACTCTGATCTATCTCCACTGTCGGAGTCACCTAGTGCAG | 9630 fluorescence intensity (a.u.)
15 | GGCTTTTGGTTTCTTGGTGGTTGTGGATTTTTTTTTTTTGCGGAGTCACCTAGTGCAG | 12300 fluorescence intensity (a.u.)
16 | CCTTATACTGTCTCACTTGTCTCACACTGAAACCGTTTTCCGGAGTCACCTAGTGCAG | 8410 fluorescence intensity (a.u.)
17 | TCTCCCCTTTCTGCTTCTGCTGCTTCTCCCTTTCCCTCTCCGGAGTCACCTAGTGCAG | 8200 fluorescence intensity (a.u.)
18 | CTCCTCATCCTCATCGTCGCCGCCGCCCACGTCGTCTCGCCGGAGTCACCTAGTGCAG | 9110 fluorescence intensity (a.u.)
19 | CTCTGTCCTATTGGAACATTTCTCTGAAGCAACACCATATCGGAGTCACCTAGTGCAG | 9340 fluorescence intensity (a.u.)
20 | CGCTTCCTGTTGTGATTATGTAATCTTGTATTCTTGTTGACGGAGTCACCTAGTGCAG | 11600 fluorescence intensity (a.u.)
21 | ACGTTGGATTGGTGGTGGACGGGCGCGATGGGTTGGGGTGCGGAGTCACCTAGTGCAG | 9930 fluorescence intensity (a.u.)
22 | CCGTCGATTTGGTTGGTTGGTTGATCGGCGGCGAGGAGGGCGGAGTCACCTAGTGCAG | 11400 fluorescence intensity (a.u.)
23 | CTGTATTATGGTGCTTTCACATTTTTTTTCTAGTCTGCCACGGAGTCACCTAGTGCAG | 8370 fluorescence intensity (a.u.)

Row | Sequence | binding signal
24 | TACTCGTTTGGTTGTAATTTTTTTCCGCGTCTTTTCATCTCGGAGTCACCTAGTGCAG | 11200 fluorescence intensity (a.u.)
25 | ATGCGTGTGGTTCTCCTGTCCGTTCTGTCATTTGGGTTTTCGGAGTCACCTAGTGCAG | 20000 fluorescence intensity (a.u.)
26 | AAAAAAGTCAACCCATGTACACCGTCCGATCTCCATCCGACGGAGTCACCTAGTGCAG | 8110 fluorescence intensity (a.u.)
27 | GATGACGTTGTTAACTTTTTATCACACGTTTGACCATTCGCGGAGTCACCTAGTGCAG | 8510 fluorescence intensity (a.u.)
28 | ATATTTGACGCCGTTGACTTTTTTAAACATGTTTGACCGTCGGAGTCACCTAGTGCAG | 44400 fluorescence intensity (a.u.)
29 | TAGTCCGTTCTGTTGTCATCTACTACTCTTGTTTGTGTTTCGGAGTCACCTAGTGCAG | 16100 fluorescence intensity (a.u.)
30 | CCAATCTAGCATTTAAATAGCCCATATTTGTCTAATTTCTCGGAGTCACCTAGTGCAG | 8400 fluorescence intensity (a.u.)
31 | ACTCTTTACTCTTTCTTTTCTTCTTTCTTTTTTGGCGGGGCGGAGTCACCTAGTGCAG | 21200 fluorescence intensity (a.u.)
32 | AAGAGGGTGGGTTGTTGGGGAGAGGGGAGGGAGGAGGATTCGGAGTCACCTAGTGCAG | 20100 fluorescence intensity (a.u.)
33 | GATCTTGTGCACCTTACAAATTACATTGCCGACCATAAAACGGAGTCACCTAGTGCAG | 9320 fluorescence intensity (a.u.)
34 | ACCTATCTTTCTCTATTTTTTATTTTTTTAGCGAAACACACGGAGTCACCTAGTGCAG | 9780 fluorescence intensity (a.u.)
35 | TATTGCACCTTTTCTCTATTGTTTTGAATTCAGTGAAGATCGGAGTCACCTAGTGCAG | 11600 fluorescence intensity (a.u.)
36 | AGGGATGGTTGGACTTATTTCTTTCGCGTTTTCCTTGGGTCGGAGTCACCTAGTGCAG | 10900 fluorescence intensity (a.u.)
37 | CTGATGGTGTTGGTGATGGTGGTGCGGGTGCGGCAGTTGACGGAGTCACCTAGTGCAG | 13200 fluorescence intensity (a.u.)
38 | AACTCATCTGACAGTGATCCATCGTCCTTTTTCTTTGACTCGGAGTCACCTAGTGCAG | 10100 fluorescence intensity (a.u.)
39 | GTGTGTTGGTTGTCACAGTACTGTGTGGTGGTGGTGGAAGCGGAGTCACCTAGTGCAG | 9220 fluorescence intensity (a.u.)
40 | GTGGGATTCGCCTGCTTGCTTGCTGGGGCCTTGGGAAATGCGGAGTCACCTAGTGCAG | 8230 fluorescence intensity (a.u.)
41 | CACACAGCATCGTTTGGATTAATCACCGAACCGATCGACCCGGAGTCACCTAGTGCAG | 8400 fluorescence intensity (a.u.)
42 | GCTGTACCAGTACTGACCGGGGTGGGGTGGCGGGAGCGGACGGAGTCACCTAGTGCAG | 14600 fluorescence intensity (a.u.)
43 | TTTAGTACGTGTTTGACCATTCGTCTTATTAAAAAAATTTCGGAGTCACCTAGTGCAG | 9130 fluorescence intensity (a.u.)
44 | TGCGCTCATGGCCATCCATTTTCTTCTTCTTCTTTTTTTTCGGAGTCACCTAGTGCAG | 10300 fluorescence intensity (a.u.)
45 | AACTTGGTGGGTTTGGTTTTGCTCTTTCTGTTGACCAAGCCGGAGTCACCTAGTGCAG | 12000 fluorescence intensity (a.u.)
